Z-score and composite z-score data for 9 compounds are collected here from PubChem BioAssay.

A short description of assay [1]: E. coli DRC41 culture turbidity changes, primary screen, E. coli filamentation inducer project, strain DRC41, OD650, 48 h (AID 1152).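 Note: E. coli MC1000 strain DRC41 lacking acrAB efflux pump and sulA.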 The conditions noted are these: E. coli DRC41 (acrAB sulA), higher = more signal, called active from +8 up or from −8 down.
Assay [2] in a line: small-molecule binders of probe aLefty1, primary screen, biochemical, small-molecule microarray, 635/667 nm fluorescence (AID 1153).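 Note: score merges spot fluorescence with signal-to-noise ratio from the scanned slide images.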 The conditions noted are these: higher = more signal.
Assay [3] is described as follows: PSAC antagonists in infected red cells, primary screen, cell-based, P. falciparum Indochina, OD700, 1 h (AID 1154). Particulars: P. falciparum Indochina infected RBC osmotic lysis, higher = more signal, called active from +8 up or from −8 down.
Assay [4] in a line: PSAC antagonists in infected red cells, primary screen, cell-based, P. falciparum Indochina, OD700, 2 h (AID 1155).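 Note: lysis reports solute entry through the parasite surface anion channel PSAC; channel blockers reduce lysis of infected cells.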 The conditions noted are these: P. falciparum Indochina infected erythrocytes, osmotic lysis OD700; higher = more signal, called active from +8 up or from −8 down.
Assay [5] can be described thus: osmotic lysis modulators in infected erythrocytes, primary screen, PSAC antagonist project, cell-based, P. falciparum Indochina, OD700, 3 h (AID 1156). Particulars: higher = more signal, called active from +8 up or from −8 down.
Assay [6] is described as follows: PSAC antagonists in infected red cells, primary screen, cell-based, P. falciparum Indochina, OD700, 18 h (AID 1157). Particulars: P. falciparum Indochina infected erythrocytes, osmotic lysis OD700, 18 h; higher = more signal, called active from +8 up or from −8 down.
The nature of assay [7]: modulators of S6 phosphorylation in cells, primary screen, cell-based, A549, cytoblot, luminescence, serum-stimulated (AID 1158).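 Note: serum-stimulated A549 lung adenocarcinoma cells; signal is phosphorylated S6 detected by cytoblot immunostaining with HRP secondary.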 The conditions noted are these: A549 phospho-S6 cytoblot, 5 h, higher = more signal.
For assay [8], the target named is NADPH oxidase 2 (Homo sapiens) (UniProt P04839). Kind of assay: NOX2-dependent H2O2 signal modulators, primary screen, NOX inhibitor project, cell-based, HEK293-NOX2, PMA-stimulated, Amplex Red fluorescence (AID 1159). Note: test concentration not given here. The conditions noted are these: 45 min, higher = more signal, called active from +8 up or from −8 down.
NADPH oxidase 2 (Homo sapiens), sequence (P04839 whole entry, looked up): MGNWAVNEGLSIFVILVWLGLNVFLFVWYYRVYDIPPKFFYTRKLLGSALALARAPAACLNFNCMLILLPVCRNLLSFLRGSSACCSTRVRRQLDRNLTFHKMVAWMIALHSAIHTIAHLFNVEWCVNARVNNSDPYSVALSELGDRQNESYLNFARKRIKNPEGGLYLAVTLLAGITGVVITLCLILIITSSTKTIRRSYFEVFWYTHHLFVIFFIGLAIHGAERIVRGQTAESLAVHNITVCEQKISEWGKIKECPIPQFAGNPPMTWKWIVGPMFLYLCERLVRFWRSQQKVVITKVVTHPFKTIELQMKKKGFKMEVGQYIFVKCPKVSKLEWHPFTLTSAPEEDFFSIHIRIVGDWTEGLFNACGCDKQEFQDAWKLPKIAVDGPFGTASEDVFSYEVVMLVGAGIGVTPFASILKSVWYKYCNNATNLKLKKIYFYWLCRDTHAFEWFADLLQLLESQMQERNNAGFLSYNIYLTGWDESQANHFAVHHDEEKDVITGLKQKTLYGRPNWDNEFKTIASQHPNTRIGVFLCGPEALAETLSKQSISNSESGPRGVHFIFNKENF
Assay [9] deals with NADPH oxidase 4 (Homo sapiens) (UniProt Q9NPH5). Kind of assay: NOX4-dependent H2O2 signal modulators, primary screen, NOX inhibitor project, cell-based, HEK293-NOX4, tetracycline-induced, Amplex Red fluorescence (AID 1160). Particulars: 45 min, higher = more signal, called active from +8 up or from −8 down.
NADPH oxidase 4 (Homo sapiens), sequence (Q9NPH5 whole entry, looked up): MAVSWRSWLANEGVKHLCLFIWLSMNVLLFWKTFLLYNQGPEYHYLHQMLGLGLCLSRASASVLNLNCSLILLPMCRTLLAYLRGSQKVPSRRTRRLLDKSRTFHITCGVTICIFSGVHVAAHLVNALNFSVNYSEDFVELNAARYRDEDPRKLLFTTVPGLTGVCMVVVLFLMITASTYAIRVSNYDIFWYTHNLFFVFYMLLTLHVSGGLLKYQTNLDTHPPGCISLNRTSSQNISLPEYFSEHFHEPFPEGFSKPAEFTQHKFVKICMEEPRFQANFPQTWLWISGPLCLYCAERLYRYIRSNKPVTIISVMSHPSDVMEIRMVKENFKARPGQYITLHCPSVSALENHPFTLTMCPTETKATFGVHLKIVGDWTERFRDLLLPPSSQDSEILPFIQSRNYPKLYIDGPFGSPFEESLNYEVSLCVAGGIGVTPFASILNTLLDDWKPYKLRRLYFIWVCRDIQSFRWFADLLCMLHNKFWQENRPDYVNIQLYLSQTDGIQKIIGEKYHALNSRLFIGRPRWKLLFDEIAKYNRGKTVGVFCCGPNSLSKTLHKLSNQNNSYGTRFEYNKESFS
The target in assay [10] is NADPH oxidase 5 (Homo sapiens) (UniProt Q96PH1). Kind of assay: NOX5-dependent H2O2 signal modulators, primary screen, NOX inhibitor project, cell-based, HEK293-NOX5, Amplex Red fluorescence (AID 1161). Particulars: HEK293-NOX5, ionomycin, 45 min, higher = more signal.
NADPH oxidase 5 (Homo sapiens), sequence (Q96PH1 whole entry, looked up): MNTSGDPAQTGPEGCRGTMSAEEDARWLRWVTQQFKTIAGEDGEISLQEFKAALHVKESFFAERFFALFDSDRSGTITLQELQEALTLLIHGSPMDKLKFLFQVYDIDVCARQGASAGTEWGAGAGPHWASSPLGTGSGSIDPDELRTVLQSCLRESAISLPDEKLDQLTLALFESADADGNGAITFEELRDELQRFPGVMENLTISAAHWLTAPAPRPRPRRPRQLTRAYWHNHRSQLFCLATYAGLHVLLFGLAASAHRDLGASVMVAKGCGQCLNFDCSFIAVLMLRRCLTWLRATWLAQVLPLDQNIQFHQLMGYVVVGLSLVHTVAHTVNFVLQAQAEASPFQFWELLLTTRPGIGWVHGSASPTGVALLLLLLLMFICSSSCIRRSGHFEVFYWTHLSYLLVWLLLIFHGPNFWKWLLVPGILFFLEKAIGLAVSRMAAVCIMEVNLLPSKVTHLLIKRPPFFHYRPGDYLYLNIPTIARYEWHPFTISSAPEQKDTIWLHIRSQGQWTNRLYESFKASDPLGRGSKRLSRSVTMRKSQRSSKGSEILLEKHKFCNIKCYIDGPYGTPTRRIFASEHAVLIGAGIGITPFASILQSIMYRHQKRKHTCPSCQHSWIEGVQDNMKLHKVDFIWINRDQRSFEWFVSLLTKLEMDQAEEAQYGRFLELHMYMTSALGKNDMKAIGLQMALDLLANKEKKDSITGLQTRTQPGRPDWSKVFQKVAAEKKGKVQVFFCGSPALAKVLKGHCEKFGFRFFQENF
The nature of assay [11]: A549 cell viability effects, profiling panel, calcein-AM fluorescence, 48 h, basal (AID 1162). Note: test concentration not given here. The conditions noted are these: higher = more signal.
Assay [12] is described as follows: adipocyte viability effects, profiling panel, cell-based, 3T3-L1 adipocytes, calcein-AM fluorescence, 48 h, basal (AID 1163). Note: test concentration not given here. The conditions noted are these: 3T3-L1 adipocytes viability, higher = more signal.
A short description of assay [13]: HepG2 cell viability effects, profiling panel, calcein-AM fluorescence, 48 h, basal (AID 1164). Note: test concentration not given here. The conditions noted are these: higher = more signal.
A short description of assay [14]: MM1S cell viability effects, profiling panel, calcein-AM fluorescence, 48 h, basal (AID 1165).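 Note: viability of MM1S multiple myeloma cells under basal unstimulated conditions; test concentration not given here.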 The conditions noted are these: higher = more signal.
Assay [15] in a line: basal RPMI8226 viability, no added stimulus, profiling panel, cell-based, calcein-AM fluorescence, 48 h, PK04 Diversity Set (AID 1166).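 Note: cells grown under basal conditions without added stimulus; test concentration not given here.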 The conditions noted are these: RPMI8226 myeloma viability, higher = more signal.
Assay [16] can be described thus: basal HepG2 mitochondrial membrane potential changes, profiling panel, cell-based, JC-1 fluorescence, 24 h, 100 nL compound (AID 1167). Note: test concentration not given here. The conditions noted are these: higher = more signal.
The nature of assay [17]: basal 3T3-L1 adipocyte mitochondrial potential changes, profiling panel, cell-based, JC-1 fluorescence, 3T3-L1 adipocytes, 24 h, 100 nL compound (AID 1168). Note: test concentration not given here. The conditions noted are these: JC-1 mitochondrial fluorescence, higher = more signal, called active from +8 up or from −8 down.
The nature of assay [18]: basal RPMI8226 mitochondrial membrane potential changes, profiling panel, cell-based, JC-1 fluorescence, 24 h, 100 nL compound (AID 1169). Note: test concentration not given here. Particulars: RPMI8226 myeloma, JC-1 mitochondrial potential fluorescence, higher = more signal.
The nature of assay [19]: basal MM1S mitochondrial membrane potential changes, profiling panel, cell-based, JC-1 fluorescence, 24 h, 100 nL compound (AID 1170). Note: test concentration not given here. The conditions noted are these: higher = more signal.
The nature of assay [20]: A549 lung cancer cell viability effects, profiling panel, resazurin fluorescence, 24 h, PK04 Diversity Set (AID 1171). Note: test concentration not given here. Particulars: higher = more signal, called active from +8 up or from −8 down. In general terms: Alamar Blue is a resazurin reagent that responds to reducing activity.

Activity calls are given as the source filed them.

For `CC(C)[Si](C#CCCc1ccccc1)(O[C@H](c1ccccc1)c1cn(Cc2ccccc2)nn1)C(C)C`, the z-score was 1.09 (inactive) in assay [1]; 1.36 (inactive) in assay [3]; 0.308 (inactive) in assay [4]; -0.329 (inactive) in assay [5]; 0.53 (inactive) in [6]; 0.534 in [7]. In addition, the z-score was -0.967 (inactive) in assay [8]; -0.899 (inactive) in [9]; -3.17 in [10]; -0.865 in assay [11]; 0.254 in assay [12]; -1.01 in assay [13]. The z-score was -0.505 in [14]; -0.297 in assay [15]; 0.907 in assay [16]; -0.979 (inactive) in assay [17]; -0.631 in [18]; -1.08 in [19]. For the same compound, the z-score in assay [20] is 1.43 (inactive). In [2], this compound returned a composite z-score of 0.188.
For `CCCCCC1=C2CNC(CC(C)C)(C(=O)OC)C=C2C(C)C1=O` (stereo not given), the z-score is -1.07 (inactive) in assay [1]; 1.5 (inactive) in assay [3]; -0.602 (inactive) in assay [4]; 0.836 (inactive) in assay [5]; 0.347 (inactive) in assay [6]; -0.245 in assay [7]. Besides, the z-score in [8] was -0.0792 (inactive); in assay [9], -0.636 (inactive); in assay [10], -2.61; in [11] it was -0.659; in assay [12], -0.707; in [13], 0.468. Besides, the z-score in assay [14] is -0.227; in [15] it was -1.12; in assay [16], 0.745; in assay [17] it was -1.21 (inactive); in [18], -0.324; in [19], -1.53. The z-score in [20] is -0.683 (inactive). In addition, in assay [2], the composite z-score turned out to be 0.172.
With `COc1ccc(C(O)C2C=CC3C(=O)NC(=O)C3N2Nc2ccc(Cl)cc2Cl)c2ccccc12` (stereo not given), the z-score was -0.866 (inactive) in assay [1]; 2.37 (inactive) in assay [3]; 1.44 (inactive) in assay [4]; -0.46 (inactive) in assay [5]; 1.78 (inactive) in assay [6]; -0.101 in assay [7]. For the same compound, the z-score was -0.0689 (inactive) in assay [8]; -5.63 (inactive) in [9]; -1.58 in [10]; -1.88 in assay [11]; 0.0133 in [12]; -2.36 in assay [13]. Further, the z-score is -3.8 in assay [14]; -3.99 in assay [15]; -3.88 in assay [16]; 0.564 (inactive) in [17]; -1.1 in assay [18]; 0.533 in assay [19]. Besides, the z-score in assay [20] was -1.29 (inactive). This compound had a composite z-score in assay [2] of 0.379.
With `O=C1c2ccccc2[C@@]2(Cc3ccccc3N(Cc3ccccc3)C2=O)[C@H](c2ccc(CO)cc2)N1Cc1ccccc1Cl`, the z-score in [1] was -0.29 (inactive); in assay [3], 0.705 (inactive); in assay [4] it was 0.387 (inactive); in assay [5], -0.113 (inactive); in assay [6], 0.18 (inactive); in [7], 0.272. Further, the z-score is -0.534 (inactive) in [8]; -0.644 (inactive) in assay [9]; -1.11 in [10]; -0.334 in assay [11]; 0.331 in assay [12]; -0.826 in [13]. Further, the z-score in [14] was -0.411; in assay [15], 0.139; in assay [16] it was 1.1; in [17], -0.407 (inactive); in [18], -0.972; in [19], -0.316. For the same compound, in assay [20], the z-score is -0.166 (inactive). Besides, in assay [2], the composite z-score was -0.0479.
In the case of `CN(C)C(=O)[C@@]1(Cc2ccccc2CN=[N+]=[N-])COC(c2ccc(OCCCO)cc2)=N1`, the z-score was 2.37 (inactive) in assay [1]; 25.9 (active) in [3]; 11.1 (active) in assay [4]; 4.63 (inactive) in assay [5]; 1.67 (inactive) in assay [6]; 0.0188 in assay [7]. The z-score was -4.96 (inactive) in [8]; -1.37 (inactive) in [9]; -3.41 in assay [10]; -0.113 in assay [11]; 0.442 in assay [12]; 0.0407 in [13]. The z-score in assay [14] is -3.51; in assay [15], -2.76; in assay [16] it was 1.21; in assay [17] it was 1.1 (inactive); in assay [18], -1.08; in assay [19], -1.65. The z-score in assay [20] is 0.0714 (inactive). The same compound had a composite z-score in assay [2] of 0.236.
Take `O=C(NC1CC1)[C@@H]1c2ccccc2C(=O)N(Cc2ccc(OC(F)(F)F)cc2)[C@H]1c1ccc(CO)cc1`: the z-score is 0.93 (inactive) in assay [1]; 1.49 (inactive) in [3]; -0.538 (inactive) in assay [4]; 2.44 (inactive) in assay [5]; -1.2 (inactive) in assay [6]; 0.358 in [7]. Moreover, the z-score in [8] was 0.0746 (inactive); in assay [9] it was -0.866 (inactive); in [10] it was -0.523; in assay [11], 1.1; in assay [12] it was 0.707; in assay [13], -0.591. The z-score in [14] was 0.0839; in [15], -0.0348; in [16] it was 2.35; in assay [17] it was 0.379 (inactive); in assay [18], -0.261; in assay [19], 0.825. The z-score in [20] was 1.03 (inactive). Moreover, in assay [2], the composite z-score is 0.118.
Turning to `N#Cc1ccc(-c2cccc(=O)o2)cc1`, the z-score in assay [1] is -0.729 (inactive); in assay [3] it was 3.14 (inactive); in assay [4] it was 1.15 (inactive); in assay [5], -0.598 (inactive); in [6], 0.979 (inactive); in assay [7], -0.0905. Also, the z-score in assay [8] was 0.191 (inactive); in assay [9] it was -1.72 (inactive); in assay [10], 0.172; in assay [11] it was -0.719; in assay [12], -1.13; in assay [13], 0.37. Besides, the z-score was -0.0271 in assay [14]; -0.394 in [15]; -0.875 in [16]; 0.492 (inactive) in assay [17]; 0.0366 in assay [18]; -0.548 in [19]. Also, in assay [20], the z-score is -0.0498 (inactive). In assay [2], this compound displayed a composite z-score of -0.0954.
For `[N-]=[N+]=Nc1ccccc1C[C@@]1(C(=O)NCc2ccccc2)N=C(c2ccc(OCCCO)cc2)O[C@@H]1c1ccccc1N=[N+]=[N-]`, the z-score in assay [1] was 0.0484 (inactive); in [3] it was 31.4 (active); in assay [4], 24.3 (active); in assay [5] it was 2.08 (inactive); in [6], 0.984 (inactive); in assay [7], 1.38. Further, the z-score was -4.79 (inactive) in [8]; -2.16 (inactive) in [9]; -1.67 in [10]; -1.58 in [11]; 1.31 in assay [12]; -0.83 in assay [13]. The z-score in [14] is -3; in [15], -4.36; in assay [16] it was 0.728; in [17], -0.182 (inactive); in assay [18], -1.23; in assay [19], -0.936. The z-score in assay [20] is -0.996 (inactive). Moreover, in assay [2], the composite z-score turned out to be 0.399.
With `O=C1O[C@@H](c2ccccc2)[C@@H](c2ccccc2)N2[C@@H](c3ccc(OCCO)cc3)[C@]3(C(=O)Nc4ccc(C#CC5(O)CCCCCC5)cc43)[C@@H](C(=O)O)[C@H]12`, the z-score in [1] is 1.87 (inactive); in assay [3] it was -1.17 (inactive); in assay [4], -0.927 (inactive); in assay [5], -8.35 (active); in assay [6] it was -0.76 (inactive); in assay [7], 0.169. In addition, the z-score in assay [8] was 2.21 (inactive); in assay [9] it was -0.56 (inactive); in [10], 0.314; in assay [11] it was 0.942; in assay [12], 0.297; in assay [13] it was 1.36. For the same compound, the z-score in [14] is 0.213; in [15], 0.342; in assay [16], -0.969; in [17], -0.448 (inactive); in [18], -0.169; in assay [19], 0.0439. Also, the z-score in assay [20] is 1.12 (inactive). This compound had a composite z-score in assay [2] of -0.0862.
